We go through 96 compounds from PubChem BioAssay AID652104 (National Center for Advancing Translational Sciences (NCATS), 2013).

Among all 410,000 compounds or so, about 7,200 (1.8%) were called active. About 7% were inconclusive and are not listed. The entries come from a sample that favours actives as a whole. Where a call stands in place of a potency, no number is given. Unmarked numbers belong to inactive results. Calls come from the whole dose curve; as a rule, active = well fitted activation curve with a large enough effect; inconclusive = small, poorly fitted or top-dose-only effect, or another doubt; inactive = no such curve, though single readings can be large or run the other way.
Potency is the fitted concentration of half-maximal effect.

The assay can be described thus: qHTS of TDP-43 Inhibitors. Note: nearly all actives have a fitted effect of over 50% in size. Particulars: TDP-43 expressing yeast growth rescue, BacTiter-Glo, 24 h; series mostly up to 46.1 µM. A digest of the protocol:
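Yeast expressing TDP-43 (pregrown in raffinose, seeded at OD600=0.02 in galactose medium) exposed to compounds 24 hr at 30 deg C. Growth read by BacTiter-Glo luminescence; rescue of toxicity appears as increased signal.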
(In general: qHTS replaces the single test concentration by a dilution series.)
`CCOC(=O)CNc1nc(Cl)nc(Nc2ccccc2)n1`: the Potency entry is “inactive”. On the same count and under the same terms, in the case of `O=C(Nc1ccc(O)c(-c2nc3ccccc3o2)c1)c1ccc(-c2cccc(Cl)c2)o1` it was “inactive”; in that of `CC1=NNC(=O)C1CCC(=O)N/N=C\c1cccc(Cl)c1` (stereo unspecified), “inactive”. For `CCc1ccc(S(=O)(=O)c2nnn3c2nc(NCc2ccccc2OC)c2cc(Cl)ccc23)cc1`, the Potency entry is “inactive”.

Regarding `CC(Sc1oc(-c2ccco2)nc1S(=O)(=O)c1ccc(Br)cc1)c1ccccc1` (stereo unspecified), the Potency result was “inactive”. Still for that read-out and setting: in the case of `O=C1OC(OC(=O)c2ccccc2Br)C(N2CCOCC2)=C1Cl` (stereo unspecified) it was “inactive”. Still for that read-out and setting: in the case of `CCCNC(=O)C1(C)CCN1C(=O)C1(c2ccccc2)CC1` (stereo unspecified) it was “inactive”. Still for that read-out and setting: then `Clc1cccc(-c2nc(NCC3CCCO3)c3ccccc3n2)c1` (stereo unspecified), with 12.6 µM (active); and `N#Cc1ccccc1Cn1cnc2nc3c(cc2c1=O)CCCC3`, with “inactive”; and `Cn1nnnc1SCCCNCc1cccc(OCc2ccc(Cl)cc2)c1`, with “inactive”.

In the case of `Cc1ccc2c(=O)c(C(=O)c3cccc(Cl)c3)cn(CC(=O)NCc3ccccc3)c2n1`, the Potency entry was “inactive”. Turning to `Cc1ccc(Cl)cc1NC(=O)NC1COc2ccccc2C1` (stereo unspecified), the Potency entry is “inactive”. Still for that read-out and setting: then `Clc1ccc(Nc2nc(-c3cccs3)cs2)nc1`, with 8.91 µM (active). `COc1ccccc1OCCC(=O)OCC(=O)NC(=O)NC(C)(C)C`: the Potency entry was “inactive”. For the compound `Cc1ccc(-c2cn3c(n2)sc2cc(C(=O)NCc4cccs4)ccc23)c(C)c1`, the growth rescue (activation) was -0.34% [at 9.22 µM]. Consider `O=C(O)c1cc([N+](=O)[O-])c(Nc2cccc3ccccc23)c([N+](=O)[O-])c1`, for which the Potency was 11.2 µM (active). Same read-out and setting: then `COc1ccccc1CN1CCC(CNC(=O)c2cnn(-c3ccccc3Cl)c2C2CCN(C(=O)OC(C)(C)C)CC2)CC1`, with “inactive”; and `CCn1nccc1C(=O)Nc1ccc(S(=O)(=O)NC23CC4CC(CC(C4)C2)C3)cc1`, with “inactive”. In the case of `COc1ccc(CCNC(=O)c2nn(C)c3c2CSc2ccccc2-3)cc1OC`, the Potency is 11.2 µM (active). As to `CC(=O)Nc1cccc(-c2cc(NC(C)=O)c3ncc(-c4ccccc4)n3c2)c1`, the Potency entry was “inactive”. `O=C(Nc1ccc(OC(F)(F)F)cc1)c1cc2c(=O)n3ccccc3nc2s1`: the Potency result was “inactive”. Same read-out and setting: then `O=C(/C=C/Nc1ccc(S(=O)(=O)Nc2cnc3ccccc3n2)cc1)c1cccnc1`, with “inactive”; and `COc1ccc(C2=NC3(CCCCC3)N(CC(=O)Nc3ccc(C(C)C)cc3)C2=O)cc1`, with “inactive”. For `O=C(Cc1ccccc1)NCC1OCCc2ccccc21` (stereo unspecified), the Potency result was “inactive”.

For the compound `Cc1cccc(NC(=O)Cn2nc(-c3ccc(Cl)cc3)c3ccccc3c2=O)c1`, the Potency entry is “inactive”. Same read-out and setting: then `CCN(c1ccc(Cl)cc1)S(=O)(=O)c1nnc(NC(=O)c2ccco2)s1`, with “inactive”; and `Cc1c(C(N)=O)sc2ncn(CCOc3ccccc3)c(=O)c12`, with “inactive”; and `CCOC(=O)c1cc2c(ccn2C)n1CC(=O)N1CCC(C)CC1`, with 35.5 µM (active). In the case of `Cc1ccc(SCC(=O)Nc2ccc3oc(-c4ccccc4C)nc3c2)cc1`, the Potency entry is “inactive”. For the compound `Cc1ccc(CCNC(=O)C2CCN(c3nnc(-n4cccc4CNc4ccc(C)cc4)s3)CC2)cc1`, the Potency result was “inactive”.

On to `CC1CCCN(c2nc3c(S(=O)(=O)c4ccc(C(C)C)cc4)nnn3c3ccsc23)C1` (stereo unspecified), for which the Potency result was “inactive”.

With `COc1ccc(NC(=O)C(c2ccncc2)n2c(=O)c(-c3cc4ccccc4[nH]3)nc3ccccc32)cc1` (stereo unspecified), the Potency is 17.8 µM (active).

`NS(=O)(=O)c1ccc(CCNC(=O)CCCCCn2c(=O)[nH]c3ccccc3c2=O)cc1`: the Potency result was “inactive”. On to `Cc1ccc(Cl)cc1N1CCN(C(=O)C2CCC(CNS(=O)(=O)c3cccs3)CC2)CC1` (stereo unspecified), for which the Potency result was “inactive”. Still for that read-out and setting: in the case of `O=C(c1ccccc1)c1ccc(OC(=O)N2CCCC2)cc1` it was 11.2 µM (active); in that of `O=C(O)Cn1c(Cc2ccccc2)nc2ccccc21`, “inactive”.

Turning to `COc1ccc(C(=O)N2CCC(c3nc4ccccc4o3)CC2)cc1`, the Potency entry was “inactive”. As to `Cc1cc(C)cc(OCC(=O)Nc2c(C(=O)c3ccccc3)oc3ccccc23)c1`, the Potency entry was “inactive”. Consider `CCOc1ccc(N(CC)C(=O)c2noc3c2COc2ccc(C)cc2-3)cc1`, for which the Potency result is “inactive”. Still for that read-out and setting: in the case of `N#Cc1nc(/C=C/c2ccc(F)cc2)oc1NC1CCCCC1` it was “inactive”. As for `COc1ccc(C(=O)c2oc3ccccc3c2NC(=O)COc2cccc(C)c2)cc1`, the growth rescue (activation) is 9.29% [at 9.22 µM]. As for `CCOc1ccc(CNC(=O)C2CCN(c3nnc(-n4cccc4CNc4ccc(C)cc4)s3)CC2)cc1OC`, the Potency entry is “inactive”. The same measure, in the same setting: in the case of `COc1ccc(OC)c(-n2nnc3c(sc4nc(C)c(Br)c(C)c43)c2=O)c1` it was “inactive”.

With `Nc1[nH]c(C(=O)c2ccccc2)c(-c2ccncc2)c1C(=O)NCc1cccc2ccccc12`, the Potency entry was “inactive”. Take `CN1c2ccc(C=O)c3c(C=O)ccc(c23)N(C)C1(C)C`: the Potency result was “inactive”.

As for `CC(C)(C)C(=O)c1c(N)[nH]c(C(=O)c2ccccc2)c1-c1ccc(F)cc1`, the Potency entry was “inactive”. On the same count and under the same terms, in the case of `O=C(c1ccc(CN2CCOCC2)cc1)N1CCN(c2ccccc2F)CC1` it was “inactive”; in that of `CCc1ccc(NC(=O)C2CCCN2S(=O)(=O)c2ccc3nc(-c4ccccc4)[nH]c3c2)cc1` (stereo unspecified), “inactive”. As for `CCOc1ccc(/C=C(\C#N)c2nc3ccccc3c(=O)[nH]2)cc1OC`, the Potency entry was “inactive”.

For `Cc1nc2ccc(C(=O)N3CCN(c4ccccc4)CC3)cc2s1`, the Potency is 14.1 µM (active).

For the compound `CC(C)c1ccc(OCC(=O)N(Cc2ccc(N(C)C)cc2)C2CCS(=O)(=O)C2)cc1` (stereo unspecified), the Potency result was “inactive”. Consider `COc1ccc(CC(=O)N/N=C/c2cc([N+](=O)[O-])cc(Br)c2O)cc1`, for which the Potency was 6.31 µM (active). Still for that read-out and setting: in the case of `CCOc1cccc(CNC(=O)c2ccc(N3CCCC3)c(NC(=O)Nc3ccccc3CC)c2)c1` it was “inactive”; in that of `COc1cc(C(=O)NCCc2csc3nc(-c4ccccc4C)nn23)cc(OC)c1OC`, “inactive”; in that of `CCOc1ccc(NC(=O)CN(Cc2ccccc2)S(=O)(=O)c2ccc(Cl)cc2)cc1`, “inactive”.

`S=c1[nH]nc(Nc2ccccc2)s1`: the Potency entry was “inactive”. As to `COc1ccc(-c2nc3cc(C)ccn3c2NC2CCCCC2)cc1SC1CCCCC1`, the Potency entry is “inactive”. Regarding `O=C(c1ccc(N2CCOCC2)c([N+](=O)[O-])c1)N1CCN(c2ccccc2F)CC1`, the Potency is 14.1 µM (active). Same read-out and setting: in the case of `CCOC(=O)c1ccc(NC(=O)c2nc(SCc3ccc(F)cc3)ncc2Cl)cc1` it was “inactive”. The same measure, in the same setting: then `CC1(C(=O)NCc2ccc(F)c(F)c2)Cc2c(-c3ccc4c(c3)OCO4)ccnc2O1` (stereo unspecified), with 35.5 µM (active); and `CCc1cc2c(SCC(=O)Nc3ncc(Cl)c(C)c3Cl)ncnc2s1`, with “inactive”.

With `COc1ccc([C@H]2CC(=O)C=C(/C=C/c3ccccc3)C2)cc1`, the Potency entry is “inactive”. On to `Cc1cccc(C)c1NC(=O)CNC(=O)c1c(C)nn(-c2ccccc2)c1C`, for which the Potency entry was “inactive”. In the case of `COc1ccc(S(=O)(=O)NCC(c2ccc(N(C)C)cc2)N2CCc3ccccc32)cc1OC` (stereo unspecified), the growth rescue (activation) is -42.7% [at 9.22 µM]. For `O=C(CN1C(=O)CCn2nc(-c3ccccc3)cc21)NCc1ccccc1`, the growth rescue (activation) was 18.2% [at 9.22 µM]. As for `C/C(=N/OC(=O)c1c(-c2c(F)cccc2Cl)noc1C)c1cnccn1`, the Potency result is “inactive”.

Turning to `CCN(CC)S(=O)(=O)c1ccc2c(c1)N(CC(=O)NCc1ccccc1)C(=O)CS2`, the Potency result is “inactive”. On the same count and under the same terms, in the case of `COc1cccc(C(O)c2nc3ccccc3n2C)c1` (stereo unspecified) it was “inactive”; in that of `CN1C(=O)c2[nH]nc(-c3ccc(F)cc3)c2C1c1ccccn1` (stereo unspecified), “inactive”. Regarding `CNC(=O)c1nnc(Cc2ccc(Cl)cc2)o1`, the Potency entry is “inactive”. The same measure, in the same setting: in the case of `COc1ccc2c(CC(=O)NNC(=O)c3ccccc3F)coc2c1` it was “inactive”; in that of `Nc1cccc(-c2cncc(N3CCN(Cc4ccccn4)CC3)n2)c1`, “inactive”; in that of `Cc1cc2ncn(CCCCOc3ccccc3)c2cc1C`, “inactive”. Take `COc1ccc(-c2cn3c(C)c(C(=O)Nc4cc(C)cc(C)c4)sc3n2)cc1`: the Potency entry is “inactive”.

On to `Cn1c(=O)c2c(-c3ccccc3Br)n(Cc3ccccc3)cc2n(C)c1=O`, for which the Potency is 22.4 µM (active). On the same count and under the same terms, in the case of `CCOc1ccccc1C(=O)NCC(c1ccc(N(C)C)cc1)N1CCCC1` (stereo unspecified) it was “inactive”; in that of `CN(Cc1ccccc1)C(=O)c1cc2c(=O)n(C)c3ccccc3c2s1`, “inactive”.

`O=C(CSc1nnc(-c2cccs2)n1Cc1ccccc1)N1CCc2ccccc2C1`: the Potency result is “inactive”. `CC(=O)Nc1ccc2nc(SCCOc3cc(C)cc(C)c3)sc2c1`: the Potency result was “inactive”. Still for that read-out and setting: in the case of `CCC(C)C(=O)Nc1ccccc1N1CCN(c2ccc(F)cc2)CC1` (stereo unspecified) it was 25.1 µM (active). As to `Cc1ccc(-c2nc(CSCC(=O)NC3CCN(Cc4ccccc4)CC3)c(C)o2)cc1`, the Potency entry was “inactive”. In the case of `COc1cccc(NC(=O)C2CCN(c3cc(C)nc4c(-c5ccc(Cl)cc5)c(C)nn34)CC2)c1`, the Potency entry is “inactive”. Same read-out and setting: in the case of `O=C(Nc1cccc2cccnc12)c1cccc(Cl)c1` it was 14.1 µM (active); in that of `CN(c1ccccc1)S(=O)(=O)c1cccc(C(=O)NNC(=O)c2ccncc2)c1`, “inactive”; in that of `CC(C)Cc1ccc(-c2cc3nc(NCc4cccc(Cl)c4)ccn3n2)cc1`, “inactive”. On the same count and under the same terms, then `O=c1cnnc(Nc2ccccc2)[nH]1`, with “inactive”; and `CCOc1ccc(S(=O)(=O)N2CCN(C(=S)NCC3CCCO3)CC2)cc1` (stereo unspecified), with “inactive”. Turning to `Cc1cc(-c2n[nH]c(=S)n2/N=C/C(Br)=C/c2ccccc2)n[nH]1`, the Potency is 35.5 µM (active). As for `Cn1c(=O)c2[nH]c(NCC3CCCO3)nc2n(-c2ccccc2)c1=O` (stereo unspecified), the Potency entry is “inactive”. Take `COc1ccccc1N1CCN(S(=O)(=O)CCNC(=O)COc2ccc(F)cc2)CC1`: the Potency result was “inactive”. `CCOC(=O)N1CCc2c(sc3c2C(=O)NC(c2ccccc2F)N3)C1` (stereo unspecified): the Potency entry is “inactive”. Consider `CC(O)c1nc2ccccc2n1Cc1ccc([N+](=O)[O-])cc1` (stereo unspecified), for which the Potency entry was “inactive”. In the case of `COC(=O)N/N=C/c1ccc(-c2ccc(Cl)c(Cl)c2)o1`, the Potency was 12.6 µM (active). Take `COc1ccc(Cc2nnc(SCC(=O)c3cccc([N+](=O)[O-])c3)n2C)cc1`: the Potency result was “inactive”. Still for that read-out and setting: in the case of `COc1ccc(-c2nc(CCNC(=O)c3ccc(Br)o3)cs2)cc1` it was 12.6 µM (active); in that of `O=C(COC(=O)CSc1nnc(-c2ccc(Cl)cc2)o1)Nc1cc(Cl)cc(Cl)c1`, “inactive”.
